Columns and labels:
Assay in all cases: PBM binding z-score (relative to random genomic background probes); higher = stronger binding; sequences stand for … in GC…GCGATTGACAGCGTAGAATGAAGG
[1] = system: PPARg:RXRa DBDmut IVT, anti-RXR (DBD mutation: RXRa K156A/R161A, NR concentration 270 nM, RXRa partner concentration 90 nM)
Summary of the method: (§1)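 For binding z-scores, the reference was random background probes on custom Agilent 4×180K protein-binding microarrays. These arrays were incubated 1 h with ligand-free nuclear receptor dimers in PBS pH 7.4, 2% milk, 0.02% Triton X-100, 1 mM DTT, 0.2 mg/mL BSA and 0.4 mg/ml salmon testes DNA. Fluorescence was scanned after antibody detection of each partner (one per run) and regression-normalized.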

[2] = system: PPARg:RXRa IVT, anti-PPARg (NR concentration 270 nM, RXRa partner concentration 90 nM)
Summary of the method: as §1

[3] = system: PPARg DBDmut:RXRa IVT, anti-PPARg (DBD mutation: PPARg1 K132A/R137A, NR concentration 270 nM, RXRa partner concentration 90 nM)
Summary of the method: as §1

[4] = system: PPARg DBDmut IVT, anti-PPARg (DBD mutation: PPARg1 K132A/R137A, NR concentration 270 nM)
Summary of the method: as §1

[5] = system: PPARg homodimer (NR concentration 180 nM)
Summary of the method: as §1

[6] = system: PXR:RXRa (NR concentration 270 nM, RXRa partner concentration 90 nM)
Summary of the method: as §1

[7] = system: PXR homodimer (NR concentration 270 nM)
Summary of the method: as §1

[8] = system: RARa:RXR (NR concentration 270 nM, RXRa partner concentration 90 nM)
Summary of the method: as §1

[9] = system: RARa homodimer (NR concentration 270 nM)
Summary of the method: as §1

[10] = system: RARb:RXRa (NR concentration 270 nM, RXRa partner concentration 90 nM)
Summary of the method: as §1

Row | Sequence | PBM binding z-score [1] | PBM binding z-score [2] | PBM binding z-score [3] | PBM binding z-score [4] | PBM binding z-score [5] | PBM binding z-score [6] | PBM binding z-score [7] | PBM binding z-score [8] | PBM binding z-score [9] | PBM binding z-score [10]
1 | TCATATAGGTAAACGGTGAAAGTCGGTGTGGTAA | 4.37 | 3.34 | 1.61 | 0.702 | 0.811 | 0.39 | 0.405 | 0.111 | 0.67 | 0.522
2 | GGAACGAGAGCATTCGAGTTGATAGCATGGCGAT | 0.00852 | -0.503 | -0.558 | -0.483 | -1.19 | 0.237 | -0.766 | -0.817 | -0.746 | -0.633
3 | TCTTGTAGATCTACAGGAGGTTAAGAAAGATCGA | 0.98 | 0.28 | 0.42 | 1.12 | -0.349 | 0.739 | -0.569 | 0.866 | -0.41 | 0.172
4 | CCTCGGAGGACAGAAGGTCAGAGCCGTCCGCTTT | 0.172 | -0.13 | -1.85 | -1.98 | 1.7 | 1.78 | -0.366 | 2.37 | 0.4 | 3.24
5 | ACTAGCAGGCCTAGTTTGGGTCACTCAAACAAAG | -0.402 | 0.669 | -0.351 | -1.26 | -0.416 | 0.282 | -0.591 | 1.1 | -0.718 | 0.83
6 | CTCGAGAGGTCGTGCTCAGGTGAGTATACCAAAC | 0.51 | 1.53 | -0.297 | -0.226 | 0.544 | 3.09 | 0.214 | 3.6 | -0.876 | 2.79
7 | AAATGTAGGTTATCGGGTCATTCAGTTTGCGCAT | 8.08 | 7.95 | 2.76 | 1.48 | 3 | 3.87 | 7.01 | 3.72 | 1.36 | 2.68
8 | TCTATTAGTTGATTAGGGCAACCGCAACAGCGGA | 2.2 | 1.59 | 0.83 | 0.659 | 0.498 | 0.281 | 0.274 | 0.408 | 0.676 | 0.729
9 | TGAATGAGGTTAAAAATCAGGGAACGTGGCGTCG | 1.43 | 1.8 | 0.361 | 0.195 | -0.0328 | 0.848 | -0.0817 | 1.45 | -0.472 | 1.32
10 | TTACCAAGGTGAAGGGTCGTTGATGCACGCCTTG | 1.59 | 4 | 0.187 | -0.561 | 0.981 | 1.57 | -0.419 | 2.72 | -0.291 | 2.08
11 | ATCGCAAGGTCGTGAGGTGAGTATACAGAAAGGC | -0.158 | 1.26 | 0.877 | -0.102 | 0.794 | 1.78 | 0.241 | 2.78 | -0.445 | 2.67
12 | ACTATTAGTTGACTTAGGGCATCCGATACGACGC | 0.311 | 0.614 | 1.03 | 0.574 | 0.0693 | 0.114 | 0.228 | 0.0202 | 0.624 | 0.643
13 | ACTATTAGTTGAGACGAAGGCAACCGATAGGTTG | -0.511 | -0.28 | 1.16 | 0.396 | 0.149 | -0.912 | -0.243 | -0.552 | 0.662 | -0.23
14 | TAGCCTAGGACATGGGCCAGTATACCACGCGAAC | -1.18 | -0.594 | -0.263 | -0.978 | -0.814 | -0.387 | -0.477 | -0.815 | -0.515 | 0.0238
15 | AGAACGAGGGCAATGAGTTGATGGCACGGGTGGC | 3.36 | 2.88 | 1.3 | -0.157 | -0.0227 | 1.19 | 3.75 | 0.0282 | -0.254 | 1.99
16 | GTACCATGGTGAATAGGTCGTTGATGAGTAGGCG | 0.107 | 0.275 | -0.162 | 0.3 | 0.352 | 0.151 | -0.347 | 0.29 | -0.148 | 0.41
17 | TCATATAGGTAGACAGGTGAAAGTCCGTAAGTTA | 3.02 | 1.33 | 1.18 | 0.507 | 1.25 | 0.852 | 0.981 | 0.512 | 1.24 | 0.76
18 | GCTTACGGGTCTAAGGTTATAGCATGAATAGAAT | 0.0529 | 0.754 | 0.306 | 0.266 | 0.501 | 0.939 | 0.427 | 1.66 | 0.142 | 1.02
19 | AGCATGAGGTTATACGTAGATCAGGGAAGAAAGT | 0.656 | 0.149 | 0.86 | 0.438 | 0.658 | 0.995 | 0.948 | 1.38 | 0.699 | 1.46
20 | ACTTACGGGTCAACAAGGTTATAGCACGCGTATA | 3.06 | 4.26 | 1.25 | 1.13 | 2.14 | 4.49 | 1.48 | 4.77 | 1.05 | 4.49
21 | CATATTAGTTGACCATAAGGGCAACCGAAGCTCG | 0.59 | 1.02 | 1.7 | 1.43 | 1.42 | 0.825 | 0.678 | 1.19 | 1.93 | 1.8
22 | CGTCAAAGTTCAACTAAGGTAAGGTAAAGCACGC | 0.313 | 2.23 | 0.694 | 0.769 | 2.56 | 5.25 | 3.24 | 4.42 | 1.63 | 5.2
23 | TCGATTAGTTGAAGGGCAACCGACGAGTCCGTTT | 1.72 | 0.195 | 0.000817 | 0.136 | -0.0561 | 0.157 | 0.0884 | 0.128 | 0.353 | 1.2
24 | TGTCAAACTTCAAAGGTAACGTAAGTATCCACAC | -0.251 | 1.47 | 0.991 | 1.2 | 0.478 | 0.345 | -0.16 | 0.522 | 0.335 | 0.94

Source: the supplement of paper PMC6555819
